Bioassay records as filed in PubChem.
A549 tox – Nrf2 qHTS screen for inhibitors: counterscreen for cytotoxicity; AID 504648, 2011; A549 ARE-Fluc cells, CellTiter-Fluor viability, 18-24 h; 390,000 tested, 0.16% active; Potency, µM (top dose mostly 46 µM), inactives show top-dose activity change, negative = cytotoxicity, hits mostly inhibitors; note: % is set by controls: 0 for no effect and ±100 for the full control effect
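A549 ARE-Fluc cells in 5% FBS OPTI-MEM, 5000 cells/well, rested 2 h then exposed to compounds in concentration-response for 18-24 h at 37 °C. Viability by CellTiter-Fluor fluorescence (Ex 405/Em 525) after 30 min; luciferase luminescence (BugLite, 15 min, RT) read afterwards.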
TrxR1 substrate – qHTS Assay for Substrates of Mammalian Selenoprotein Thioredoxin Reductase 1 (TrxR1): qHTS. Thioredoxin reductase 1, cytoplasmic (Rattus norvegicus), O89049. purified TrxR1 substrate turnover, NADPH consumption readout. Potency, µM (doses to about 114 µM), without a hit: at the top dose activity change, negative = substrate turnover. 390,000 tested, 0.01% active. AID 588456, 2011; note: % is set by controls: 0 for no effect and ±100 for the full control effect; nearly all actives have a fitted effect of over 50% in size
Target sequence (O89049 whole entry, looked up): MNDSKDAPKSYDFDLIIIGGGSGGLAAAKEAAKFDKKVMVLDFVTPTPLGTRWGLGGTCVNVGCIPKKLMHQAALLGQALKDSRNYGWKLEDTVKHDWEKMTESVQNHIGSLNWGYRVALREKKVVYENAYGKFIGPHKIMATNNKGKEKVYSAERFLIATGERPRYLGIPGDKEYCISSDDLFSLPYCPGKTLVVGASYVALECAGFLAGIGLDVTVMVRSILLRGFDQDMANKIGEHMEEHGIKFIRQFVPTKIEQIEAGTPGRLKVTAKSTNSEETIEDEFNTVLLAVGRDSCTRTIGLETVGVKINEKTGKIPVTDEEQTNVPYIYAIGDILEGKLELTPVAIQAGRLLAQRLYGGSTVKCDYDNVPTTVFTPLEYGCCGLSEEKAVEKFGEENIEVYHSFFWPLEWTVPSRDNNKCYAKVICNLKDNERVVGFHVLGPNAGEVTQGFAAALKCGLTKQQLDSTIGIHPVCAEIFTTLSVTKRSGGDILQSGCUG
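Rat TrxR1, dispensed at 90 nM, was prereduced with 400 uM NADPH (final) for 5 min at ~22 deg C, then incubated with compound 15 min before 400 uM selenite. A first-read NADPH fluorescence drop versus no-compound background flagged substrates.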
TrxR1 inh – qHTS Assay for Inhibitors of Mammalian Selenoprotein Thioredoxin Reductase 1 (TrxR1): qHTS | Thioredoxin reductase 1, cytoplasmic (Rattus norvegicus), O89049 | recombinant rTrxR1, NADPH fluorescence consumption, selenite substrate | Potency, µM (series often up to 114 µM), without a hit: at the highest dose activity change, negative = inhibition, usual class: inhibitors | 390,000 tested, 1% active | AID 588453, 2011; note: % is set by controls: 0 for no effect and ±100 for the full control effect; nearly all actives have a fitted effect of over 65% in size
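Rat TrxR1 (90 nM in the dispensed reagent) was pre-reduced with 400 uM NADPH for 5 min at room temperature, then incubated with compound for 15 min. After 400 uM selenite was added, NADPH fluorescence (Ex 340/Em 450 nm) was followed for 8 min.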
GALK inhibitor – qHTS Assay for Inhibitors of Human Galactokinase (GALK); P51570; Purified GALK, Kinase-Glo residual ATP luminescence; Potency, µM (doses to about 57.5 µM), without a hit: at the highest dose activity change, negative = inhibition, most hits filed as inhibitors; 270,000 tested, 0.007% active; note: % is set by controls: 0 for no effect and ±100 for the full control effect
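Human GALK (5 nM) with 35 uM ATP and 100 uM galactose in 20 mM HEPES pH 8.0, 5 mM MgCl2, 60 mM NaCl, 1 mM DTT, 0.01% BSA. After 1 h at room temperature, leftover ATP was read by Kinase-Glo Plus luminescence.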
Nrf2 inh – Nrf2 qHTS screen for inhibitors. Potency, µM (doses to about 46 µM), without a hit: top-dose activity change, negative = inhibition, hits mostly inhibitors. A549 ARE-Fluc reporter, luciferase luminescence, 18-24 h. 360,000 tested, 2.1% active; note: % is set by controls: 0 for no effect and ±100 for the full control effect; nearly all actives have a fitted effect of over 60% in size
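A549 ARE_Fluc cells (5000/well, 5% FBS OPTI-MEM) pre-incubated 2 h, then treated with compounds 18-24 h at 37C/5% CO2 in concentration-response. CellTiter-Fluor viability read first; BugLite luciferase luminescence after 15 min at room temperature gives Nrf2 activity.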
Nrf2 ARE act – qHTS of Nrf2 Activators | AREc32 ARE-luciferase reporter (MCF7-derived line), luminescence, 24 h | AID 624171, 2012 | 410,000 tested, 0.31% active | Potency, µM (doses to about 46.1 µM), inactives show top-dose activation, most hits filed as activators; note: % of control where 0% means no effect; nearly all actives have a fitted effect of over 65% in size
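For detection, Steady-Glo was added and plates sat 30 min at RT; before that, AREc32_Fluc cells grown overnight in OPTI-MEM/5% FBS had been treated with 23 nL compound for 24 hr at 37 deg C.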
Numbers without * were called inactive; ? = inconclusive; . = no result shown; ! = not confirmed by another sample; [ ] = dose if it differs, or a comment. This is a sample that favours compounds with a hit; in the whole collection about 3% have one here. Calls come from the whole dose curve; as a rule, active = well fitted curve in the direction sought with a large enough effect; inconclusive = small, poorly fitted or top-dose-only effect, or another doubt; inactive = no such curve, though single readings can be large; an effect the other way counts as inactive or inconclusive. Potency is the fitted concentration of half-maximal effect.

SMILES | A549 tox | TrxR1 substrate | TrxR1 inh | GALK inhibitor | Nrf2 inh | Nrf2 ARE act
Cc1cccc(NC(=O)CSc2nc(-c3ccccc3)cc(=O)[nH]2)c1C | -2% | -6%[57.1 µM] | 0%[57.1 µM] | . | . | 0%
Cc1c(-c2nsc(NC(=O)c3cccs3)n2)nnn1-c1ccc(Cl)cc1 | -6% | 3%[57.1 µM] | 18%[57.1 µM] | . | -16% | 11%
CN=c1scc(-c2ccccc2F)n1/N=C/c1ccc(O)c(O)c1O | ? | 3%[57.1 µM] | -22%[57.1 µM] | 12% | 12µM* | 17%
CCOC(=O)Cc1csc(NC(=O)NC2(C(F)(F)F)Oc3ccc(Cl)cc3O2)n1 (configuration not stated) | -7% | 8%[57.1 µM] | 8.9µM* | 0% | . | ?
Cc1cccc(N(C)C(CNS(=O)(=O)c2ccccc2)c2ccccc2)c1 (configuration not stated) | 0% | 6% | 23% | . | -24% | 1%
CCOc1ccccc1NC(=O)CSc1nncc2ccccc12 | -13% | -21% | ? | -2% | 23µM* | 29%
C=CCC[C@@H](Cc1ccc(F)cc1)C(=O)OC[C@@H](NC(=O)[C@@H](CC=C)CC(=O)N(CCO)Cc1ccccc1)c1ccccc1 | ? | -9% | 23% | . | 23µM* | -4%
Cc1ccccc1OCC(=O)OCc1cc(=O)n2nc(C3CC3)sc2n1 | 0% | 3%[57.1 µM] | 10%[57.1 µM] | . | ? | 0%
CC(C)CCN(C(=O)Nc1ccc(Cl)c(Cl)c1)C1CCN(C(C)C)CC1 | -1% | 4%[57.1 µM] | 15%[57.1 µM] | . | . | 26%
COc1c(C)cccc1C(=O)Nc1ccc(N2CCN(C(=O)c3ccccc3C)CC2)cc1 | -14% | -2% | 9% | 5% | 21µM* | -1%
C[C@@H]1C[C@H]2[C@@H]3C[C@H](F)C4=CC(=O)C=C[C@]4(C)[C@@]3(F)[C@@H](O)C[C@]2(C)[C@@]1(O)C(=O)CO | -6% | 0% | 3% | 8% | ? | 0%
CC(C)(C)C1CCc2c(sc(NC(=O)c3ccncc3)c2C(=O)Nc2ccccc2Cl)C1 (configuration not stated) | 2% | -17% | ? | . | 12% | 0%
COc1cc2c(NC3CCN(C)CC3)nc(N3CCCCC3)nc2cc1OCCCN(C)C | . | 90% | -21% | . | . | .
CC(=O)N(C1CC(C)C(C#N)(C#N)C1(C#N)C#N)N(C)C (configuration not stated) | ? | 12%[57.1 µM] | 1.6µM* | -1% | ? | -2%
O=C(O)CC/C(=N\Nc1ccc(S(=O)(=O)N2CCOCC2)cc1[N+](=O)[O-])c1cccs1 | -16% | 79µM* | ? | 6% | -17% | -1%
COc1cc(CNc2nnnn2C)ccc1OCc1ccc(F)cc1Cl | 2% | 2% | 17% | 3% | -10% | 3%
COc1ccc(C2c3c(N)nc(CCCc4ccccc4)nc3Oc3ccc4ccccc4c32)cc1OC (configuration not stated) | -11% | . | . | . | -9% | .
COc1ccc(OC)c(-c2csc(NC(=O)Cc3cccs3)n2)c1 | -6% | -9% | 5%[57.1 µM] | -1% | 16µM* | 7%
Cc1cccn2c(=O)c(/C=C(\C#N)c3nc4ccccc4n3C)c(Oc3ccc(Cl)cc3)nc12 | -11% | 12% | 27% | . | ? | 14%
COCCNC(=O)c1cccc(Nc2nc(-c3ccccc3)c3cc(Cl)ccc3n2)c1 | ? | -1% | -1% | -1% | 15µM* | 2%
Cc1cc(NC(=O)c2cccc(S(=O)(=O)N3CCCCCC3)c2)n(-c2ccccn2)n1 | ? | 13%[57.1 µM] | 28%[57.1 µM] | 9% | . | 0%
COc1ccccc1-c1c(C)nn2c(N3CCN(Cc4ccccc4)CC3)cc(C)nc12 | -6% | 10% | 1% | 0% | 23µM* | 2%
O=C(CC(=O)c1ccccc1)c1ccccc1 | -1% | -14% | -16% | . | -10% | 14µM*
CC1(C)Cc2cccc(OCC(=O)N3CCN(c4ccc(F)cc4)CC3)c2O1 | -7% | -2% | 0% | . | 3% | -1%
CSc1ccc(CCNC(=O)CCCn2nc(C)c3sc4ccccc4c3c2=O)cc1 | -1% | 35% | 51% | . | ? | -1%
SMILES | A549 tox | TrxR1 substrate | TrxR1 inh | GALK inhibitor | Nrf2 inh | Nrf2 ARE act
COc1ccc(C2=C(c3ccc([N+](=O)[O-])cc3)C(=O)OC2)cc1 | -1% | 12%[57.1 µM] | 13%[57.1 µM] | 0% | -2% | 0%
COc1ccc(C(NC(=O)/C=C/c2ccco2)c2ccc(OC)c(OC)c2)cc1 (configuration not stated) | -2% | -8% | 50µM* | 0% | -18% | 7%
Cc1ccc(CN(C)C(=O)C2CCC(=O)N(CC3CCCCC3)C2)o1 (configuration not stated) | -4% | 6% | 40µM* | 0% | 10% | 7%
COc1ccc(Cl)cc1C(=O)O/N=C(\N)c1ccc(Cl)cc1 | 4% | -22%[57.1 µM] | 11%[57.1 µM] | . | ? | 7.9µM*
Cc1cc(Cl)nc2ccccc12 | . | 4% | 14%[0.0914 µM] | . | . | .
Cc1ccc(-c2nc(CS(=O)CC(=O)N3CCN(c4cccc(Cl)c4)CC3)c(C)o2)cc1 (configuration not stated) | ? | -11% | -24% | . | 23µM* | 3%
CC[n+]1c(/C=C/c2cc([N+](=O)[O-])ccc2O)ccc2ccccc21 | -17% | -5% | -3% | 6% | ? | 29%
O=C(Nc1ccc2nc(SCC(=O)N3CCCc4ccccc43)sc2c1)c1cccc(Cl)c1 | 3% | 6% | 28% | . | -23% | 4%
CC(=O)N1CCc2c(sc3c2c(=O)n(-c2ccc(F)cc2)c(=O)n3Cc2cc(C)ccc2C)C1 | 1% | -3% | 6% | . | 7% | 1%
Cc1ccc(NC(=O)c2oc3ccccc3c2NC(=O)C2CCCCC2)cc1 | 5% | 29% | ? | . | -8% | 0%
CC1CCCCC12NC(=O)N(CC(=O)N1CCN(Cc3ccc(C#N)cc3)CC1)C2=O (configuration not stated) | 0% | 0% | -15% | . | 5.8µM* | 0%
COc1cccc(CNC(=O)C(=O)NCC(c2cccs2)S(=O)(=O)c2cccs2)c1 (configuration not stated) | -5% | 5%[57.1 µM] | 6%[57.1 µM] | . | . | 12%
Cc1cc(C)n(-c2nnc(Nc3ccc(C)c(Cl)c3)c3ccccc23)n1 | -13% | 3% | 15% | . | ? | 1%
COc1ccc(Cl)cc1NC(=O)c1cc(C)no1 | 5% | 4% | 11% | . | 7% | 8.9µM*
Fc1ccc(NC(=S)N2CCN(C/C=C/c3ccccc3)CC2)c(F)c1 | -30% | -3% | 0% | 2% | 21µM* | 6%
CCOC(=O)c1ccc(-n2c(CCC(=O)O)ccc2-c2cccs2)cc1 | -10% | -6%[57.1 µM] | ? | -1% | ? | ?
